Molecules are shown by their SMILES. The source made the active and inactive calls.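 How the source made its calls: active means mean duplicate potentiation above the buffer control mean plus 5 SD of buffer wells; inactive means the rest.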

Chain of Potassium voltage-gated channel subfamily KQT member 2 (Rattus norvegicus) (O88943 whole entry, looked up): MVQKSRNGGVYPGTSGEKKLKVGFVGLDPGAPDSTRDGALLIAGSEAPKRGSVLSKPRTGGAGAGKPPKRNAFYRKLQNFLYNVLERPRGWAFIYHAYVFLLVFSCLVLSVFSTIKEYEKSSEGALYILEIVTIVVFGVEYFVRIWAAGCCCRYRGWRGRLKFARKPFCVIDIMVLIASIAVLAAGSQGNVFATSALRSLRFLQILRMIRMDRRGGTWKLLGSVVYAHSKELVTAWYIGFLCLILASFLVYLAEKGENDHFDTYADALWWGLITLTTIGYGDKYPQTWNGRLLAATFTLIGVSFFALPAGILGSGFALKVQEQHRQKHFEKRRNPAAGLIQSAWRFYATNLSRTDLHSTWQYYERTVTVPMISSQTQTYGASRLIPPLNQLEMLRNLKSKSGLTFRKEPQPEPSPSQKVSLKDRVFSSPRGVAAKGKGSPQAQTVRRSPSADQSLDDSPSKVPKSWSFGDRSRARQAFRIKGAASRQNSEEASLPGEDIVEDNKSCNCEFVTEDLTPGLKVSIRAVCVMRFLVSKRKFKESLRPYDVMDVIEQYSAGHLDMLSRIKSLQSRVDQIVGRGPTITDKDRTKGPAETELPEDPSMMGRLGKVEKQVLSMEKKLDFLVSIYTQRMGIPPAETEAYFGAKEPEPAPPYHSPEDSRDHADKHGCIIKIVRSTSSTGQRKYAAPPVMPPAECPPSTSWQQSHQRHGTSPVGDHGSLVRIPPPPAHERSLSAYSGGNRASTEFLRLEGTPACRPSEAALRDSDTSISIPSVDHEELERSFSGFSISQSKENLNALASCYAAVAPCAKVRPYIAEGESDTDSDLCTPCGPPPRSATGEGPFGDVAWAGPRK

The assay concerns the target Potassium voltage-gated channel subfamily KQT member 2 (Rattus norvegicus) (UniProt O88943). Kind of assay: KCNQ2 thallium flux enhancement – KCNQ2-CHO-K1 cells, selectivity assay for KCNQ1 potentiator project (AID 493009).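 Further: assay conditions were tuned for KCNQ1 rather than KCNQ2 modulators; signal is max minus min fluorescence divided by baseline after thallium stimulus.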 The conditions noted are these: FluxOR thallium flux fluorescence, at 10 µM; active compounds read high, scaled: buffer 0, activator control 100.
On to `C=CCSc1nc2sc3c(c2c(=O)n1CC)CCc1ccccc1-3`, for which the potentiation was 192% (active).
Still for that read-out and setting: with `CCOC(=O)c1c(NC(=S)NCCc2ccccc2)sc2c1CC(C(C)C)OC2` (stereo not given) the figure was 146% (active).
Take `O=C(C1CCCCC1)N(CCN1CCCC1)c1nc2ccccc2s1`: the outcome was inactive.
Consider `CCN(CC)CC(=O)Nc1ccc2c(c1)Nc1ccccc1CC2`, for which the potentiation was 217% (active).
On the same count and under the same terms, the result for `COc1ccc2nc(N=Nc3ccc(O)c4ccccc34)sc2c1` reads 188% (active).
Regarding `Cc1ccccc1-c1nc(-c2ccccn2)no1`, the outcome was inactive.
The same measure, in the same setting: with `O=C(NNc1nc2c(F)cccc2s1)c1cc(=O)c2ccccc2o1` the entry was “inactive”.
On to `Cc1ccc(C(=O)CC(=O)c2cc(Cl)ccc2O)cc1`, for which the potentiation was 152% (active).
Still for that read-out and setting: the result for `O=C(NC(=S)N1CCc2ccccc21)c1ccccc1` reads 366% (active).
`COc1ccc(CCNC(=O)c2ccc(N(C)S(=O)(=O)c3ccc(C)cc3)cc2)cc1OC`: the outcome was inactive.
Still for that read-out and setting: with `Oc1c(Cl)cc(Cl)cc1C=Nc1ccc2c(c1)OCCO2` the entry was “inactive”.
As to `O=C(CC(=O)c1ccccc1O)c1cccc(F)c1`, the potentiation was 188% (active).
Same read-out and setting: the result for `ON/C=N/C(=S)Nc1ncc(C(F)(F)F)cc1Cl` reads 218% (active).
Regarding `Cc1cc(C(=O)N/N=C/c2cccs2)no1`, the result was inactive.
As to `COc1ccc(NC(=O)CCCSc2nc(-c3ccco3)cc(C(F)(F)F)n2)cc1OC`, the outcome was inactive.
The same measure, in the same setting: the result for `CN1C(=O)/C(=N\OC(=O)c2cccc3ccccc23)c2ccccc21` reads “inactive”; that for `COc1ccc(CN(C)C(=O)c2ccc3ccccc3n2)cc1F`, “inactive”.
Consider `CCOc1ccc2[nH]c(=O)c(CN(CCN3CCCC3)C(=S)Nc3ccccc3OCC)cc2c1`, for which the potentiation was 164% (active).
In the case of `COCCn1c(SCC(=O)NCc2ccc3c(c2)OCO3)nnc1C(C)C`, the outcome was inactive.
Consider `CCOC(=O)Cn1c(=N)n(CCOc2ccc(Br)cc2)c2ccccc21`, for which the outcome was inactive.
`O=C(NN=C1c2ccccc2-c2ccccc21)c1cccc(Br)c1`: the potentiation was 154% (active).
In the case of `O=C(NNc1nc2c(F)cc(F)cc2s1)c1ccccc1`, the outcome was inactive.
For `COc1ccccc1OCCSc1nc2ccccc2n1CCC(=O)O`, the outcome was inactive.
Still for that read-out and setting: with `CC(=O)SCC(=O)N=c1sc2cc(F)ccc2n1C` the entry was “inactive”.
With `O=C(Nc1nnc(-c2ccc3c(c2)CCCC3)o1)c1ccccc1Cl`, the potentiation is 267% (active).
Same read-out and setting: the result for `COc1ccc(/C=C2\SC(=S)N(NS(=O)(=O)c3ccc(C)cc3)C2=O)c(OC)c1` reads 261% (active).
Take `CC(=O)OCC(=O)[C@@]1(OC(C)=O)[C@@H](C)C[C@H]2[C@@H]3C[C@H](F)C4=CC(=O)C=C[C@]4(C)[C@@]3(F)[C@@H](O)C[C@@]21C`: the outcome was inactive.
Same read-out and setting: the result for `O=C(NC(=S)Nc1ccccc1Br)c1ccco1` reads “inactive”.
For `CCCCCc1ccc(C(=O)CCCC)c(=S)[nH]1`, the potentiation is 300% (active).
In the case of `CC(C)NC(=O)/C(=C/c1cn(-c2ccccc2)nc1-c1cccc([N+](=O)[O-])c1)NC(=O)c1ccccc1`, the outcome was inactive.
Take `C=CCN(CC=C)C(=S)NC(=O)c1ccc(OC)cc1`: the potentiation was 162% (active).
On to `Cc1ccc(N2C(=O)N3[C@H](c4ccc(F)cc4)[C@@H]4C(=O)N(C5CCCCC5)C(=O)[C@@H]4[C@]3(Cc3ccccc3)C2=O)cc1`, for which the outcome was inactive.
For `NC(=O)CSc1nnc(-c2ccccc2Br)n1-c1cccc(C(F)(F)F)c1`, the outcome was inactive.
For `COc1ccc2nc(/N=C/c3c(C)[nH]n(-c4ccc(C)cc4C)c3=O)sc2c1`, the potentiation was 306% (active).
Take `CN(C)CC1CCCCC1OC(=O)/C=C/c1ccc(Cl)cc1Cl` (stereo not given): the outcome was inactive.
The same measure, in the same setting: with `CC1(N2CCCCC2)CC2(O)C(=[N+]1[O-])CCC/C2=N\O` (stereo not given) the entry was “inactive”.
For `C=CCn1c(O)c(N=NC(=S)Nc2ccccc2C)c2cc(S(=O)(=O)N3CCOCC3)ccc21`, the potentiation was 226% (active).
On to `CC(=O)c1c(C)[nH]c(C(=O)Nc2cccc(C(F)(F)F)c2)c1C`, for which the outcome was inactive.
Same read-out and setting: with `OCCN1CCN(C2CCC(c3ccc(F)cc3)c3ccc(F)cc32)CC1` (stereo not given) the entry was “inactive”.
On the same count and under the same terms, the result for `CCc1nccn1S(=O)(=O)c1ccc2ccc(C)cc2c1` reads “inactive”.

These data come from PubChem BioAssay.
